Lassa entry = blocks Lassa virus binding or cell entry; Lassa virus pseudotyped entry inhibition, cell-based qHTS; Potency, µM (series often up to 49.2 µM), without a hit: at the top dose activity change, negative = inhibition, hits mostly inhibitors; 4.1% of 18,000 active
MARV entry inh = blocks Marburg virus binding or cell entry. Marburg virus pseudotype entry/binding inhibition, cell-based. Potency, µM (highest dose often 49.2 µM), for the others: at the highest dose activity change, negative = inhibition, actives largely listed as inhibitors. 6.5% of 18,000 active. AID 720532
The depositor's hits bear a star; ? = inconclusive; . = no result shown; ! = not active in a repeat; [ ] = another dose, or the depositor's remark. Rows were chosen to be rich in hits. Some 7.1% of all compounds tested hit in one or more screens of this group. The call rests on the fitted dose curve; tested in HEK293 cells. On the % scale 0 is the no-effect control and ±100 the full control effect; potency means the concentration at half of the fitted maximal effect.

SMILES	Lassa entry	MARV entry inh
O=C1N(Cc2ccc(Br)cc2)c2cccc(Br)c2[C@@]12O[C@H](COc1ccccc1)CC1=CCCC12 (stereo not given in full)	-18%[8.59 µM]	11%[8.59 µM]
CN1CCc2cc3c(cc2[C@@H]1O)OCO3	-2%[17.8 µM]	-24%[17.8 µM]
COc1cc2c(cc1OC)C(C)NCC2 (stereo not given)	-8%	1%
C[C@H]1C[C@@H](C)O[C@@]2(C1)C(=O)N(Cc1ccccc1C(F)(F)F)c1ccccc12	1%[8.59 µM]	-15%[8.59 µM]
COc1cccc([C@@H]2Oc3ccc(OC)cc3C(=O)[C@@H]2OC(=O)N[C@H]2CCCc3ccccc32)c1	23%[8.59 µM]	16%[8.59 µM]
C=C[C@@](C)(O)C1CC2C=CCOP(=O)(O2)O1 (stereo not given in full)	-2%	89%
CC(C)[C@H]1C(=O)N2CCC[C@H]2[C@]2(O)O[C@](NC(=O)[C@@H]3C[C@@H]4c5cccc6[nH]cc(c56)C[C@H]4N(C)C3)(C(C)C)C(=O)N12	-19%	7.1µM*
COc1ccc([C@H]2Sc3ccccc3N(CCN(C)C)C(=O)[C@H]2OC(C)=O)cc1	?	-15%[17.8 µM]
CC(C)CC(NC(=O)CN)C(=O)NC(Cc1ccccc1)C(=O)O (stereo not given)	1%	13%
CN1c2ccccc2[C@@]2(O)C(=O)[C@@]1(C)[C@@H]1CCC=C[C@H]12	26%[8.59 µM]	10%[8.59 µM]
CCN(CC)CCOCCOC(=O)C1(c2ccccc2)CCCC1	1%	7.1µM*!
CC(C)C[C@@H](NC(=O)OCC1c2ccccc2-c2ccccc21)C(=O)O	14%	9%
C=CCNC1=C2C[C@@H](C)C[C@H](OC)[C@H](O)[C@@H](C)/C=C(\C)[C@H](OC(N)=O)[C@@H](OC)/C=C\C=C(/C)C(=O)NC(=CC1=O)C2=O	3.5µM*!	?
O[C@H]1C[C@H](c2ccc(Cl)cc2)N(CC2CCCCC2)C[C@H]1n1cc(-c2ccc(F)cc2)nn1	-17%	-28%
CCCCN(CCCC)Cc1cc(=O)oc2cc(C)cc(C)c12	6%	-25%
CC[C@@H](C)[C@H](NS(=O)(=O)c1ccc(F)cc1Br)C(=O)OC	5%	22%
CC#C[C@]1(O)CC[C@H]2[C@@H]3CCC4=CC(=O)CCC4=C3[C@@H](c3ccc(N(C)C)cc3)C[C@@]21C	32µM*	?
COC(=O)N[C@@H](c1ccco1)[C@]1(C(=O)OC)CCCC1=O	-2%[8.59 µM]	?
COc1ccc(-c2nc3cc(C)ccc3cc2CN(C(=O)c2cccs2)C2CC2)cc1OC	?	-2%
C[C@H]1CCCC=CC2C[C@H](O)C[C@@H]2[C@H](O)C=CC(=O)O1 (stereo not given in full)	?	35µM*
O=C(C[C@H]1C(=O)N(Cc2cccnc2)C[C@@H]1c1ccc(Br)cc1)Nc1ccc(Br)cc1	-27%	-24%
O=C(c1cccs1)N1C[C@@H](O)[C@@H](n2cc(C3CC3)nn2)C[C@@H]1c1ccccc1	13%	-21%
N#Cc1ccc2c(c1)N(CCCN1CCC(O)CC1)c1ccccc1S2	-9%	20µM*
CC1(C)CC[C@]2(C(=O)O)CC[C@]3(C)C(=CCC4[C@@]5(C)CC[C@H](O)C(C)(C)C5[C@H](O)C[C@]43C)C2C1 (stereo not given in full)	32µM*	1%
COc1cc(COc2cc(N)c(Cl)cc2C(=O)CCC2CCN(CCNS(C)(=O)=O)CC2)cc(OC)c1	?	7.9µM*
SMILES	Lassa entry	MARV entry inh
C=CCN1c2ccccc2[C@]23CCC(=O)N(Cc4cc(OC)c(OC)c(OC)c4)C2=NC(C(=O)OC)=C(C(=O)OC)[C@H]13	-15%[8.59 µM]	-7%[8.59 µM]
C=C1C(=O)O[C@H]2[C@H]1CC/C(C)=C\CC[C@@]1(C)O[C@@H]21	7.9µM*	14µM*
N#Cc1ccc2c(c1)C[C@]1(c3ccsc3)Oc3c(c(=O)oc4ccc(F)cc34)[C@@H]2O1	-3%[8.59 µM]	2%[8.59 µM]
c1ccc(C(NCCNC(c2ccccc2)c2ccccc2)c2ccccc2)cc1	13µM*	7.1µM*
CCN(CC)CCOC(=O)C1(c2ccc([N+](=O)[O-])cc2)CCCC1	2%	?
Cn1cnc([N+](=O)[O-])c1Sc1ncnc2nc[nH]c12	?	10µM*!
O=C1[C@@H]2[C@H]3[C@H](O)[C@H](O)CC(=NOC[C@@H](O)COCc4ccco4)[C@H]3CC[C@H]2C(=O)N1c1ccc(F)cc1F	12%[8.59 µM]	14%[8.59 µM]
C[C@@H]1[C@@H](c2ccccc2)Oc2c(Cl)cccc2S(=O)(=O)N1Cc1ccc(F)cc1F	3%	8%
O=C(N/N=C/c1ccccc1O)c1ccncc1	10µM*	-24%
CC1=C(C(=O)Nc2ccc3n[nH]c(C)c3c2)C(c2ccc(C(F)(F)F)cc2)CC(=O)N1 (stereo not given)	1%	?
CCNC(C)Cc1cccc(C(F)(F)F)c1 (stereo not given)	2%	11%
NC1CCc2cc(O)c(O)cc2C1 (stereo not given)	0%	22µM*!
CC1(C)CC(=O)C2=C(C1)O[C@@]1(CCCCN3C(=O)c4ccccc4C3=O)Cc3ccccc3[C@H]2O1	-15%[8.59 µM]	11%[8.59 µM]
CC12C=C(C=CC=Cc3ccco3)C(C)(C1)C(C=Cc1ccco1)CC2=O (stereo not given)	0%[8.59 µM]	-19%[8.59 µM]
CCN1C(=NCc2ccccc2)NC(c2cccc(C(F)(F)F)c2)C(C(=O)OC)=C1C (stereo not given)	17%[8.59 µM]	?
Cc1nc(-c2ccccc2)n2nc(NCCCN3CCOCC3)ncc12	.	-29%
O=C1OC2(CCCCC2)CC2=C1[C@H]1O[C@](c3ccsc3)(Cc3c1ccc1ccccc31)O2	6%[8.59 µM]	2%[8.59 µM]
COC(=O)N1C2=C(c3ccccc3[C@@H]1CC(=O)O)[C@@H]1O[C@@H](C2)c2ccccc21	-14%[8.59 µM]	?
CN(C)CCOC1=Cc2ccccc2Sc2ccc(Cl)cc21	?	13µM*
CCc1cc2c(nc1CC)CCN(CCC(C)=NO[C@H](C)c1cn([C@H](CO)Cc3ccccc3)nn1)C2	2%[8.59 µM]	?
CNCCC=C1c2ccccc2CCc2ccccc21	32µM*	10µM*
CCCCC/C=C\C/C=C\C/C=C\C/C=C\CCCCCC(=O)NCCc1ccc(O)c(O)c1	-1%	23%
COC(=O)C1=C(C(=O)OC)[C@@H]2N(Cc3ccccc3)c3ccccc3[C@@]23CCC(=O)N(CC2CCCCC2)C3=N1	3%[8.59 µM]	11%[8.59 µM]
COC(=O)CC=C1c2ccccc2[C@@H](OC)[C@@H]1C	38%[8.59 µM]	16%[8.59 µM]
CCN1C(=O)N(S(=O)(=O)C(F)(F)F)C(c2ccccc2)C(C(=O)OC)=C1C (stereo not given)	33%[8.59 µM]	-6%[8.59 µM]
SMILES	Lassa entry	MARV entry inh
CCCCCCCCCc1ccc(OCCOCCO)cc1	11µM*	?
CCOC(=O)NN=C1C[C@@H](O)[C@@H](O)[C@@H]2[C@H]3C(=O)N(c4ccc(F)cc4F)C(=O)[C@@H]3CC[C@H]12	9%[8.59 µM]	-21%[8.59 µM]
COc1cc(O)c(C(=O)C=Cc2ccccc2)c(O)c1	12%[8.59 µM]	?
COc1cc(CC(C)N)c(OC)cc1Br (stereo not given)	?	18µM*
C=C1C(=O)O[C@@H]2[C@H]3O[C@]3(C)CC/C=C(\C)CC[C@@H]12	4.5µM*	4µM*
CCN1C(=O)NC(c2ccco2)C(C(C)=O)=C1C (stereo not given)	-16%[8.59 µM]	26%[8.59 µM]
